Experimental data: PubChem BioAssay AID1345085 (National Center for Advancing Translational Sciences (NCATS), 2018)
Results filed as inconclusive are left out. Active and inactive are the calls of the source. Calls come from the whole dose curve; as a rule, active = well fitted cell-killing curve with a large enough effect; inconclusive = small, poorly fitted or top-dose-only effect, or effect the other way; inactive = no such curve, though single readings can be large or run the other way.

System: Tov-21-G
Experiment: Confirmatory qHTS for gynecologic anti-cancer compounds from libraries of approved drugs and bioactive compounds; note: nearly all actives have a fitted effect of over 55% in size
Conditions: gynecologic cancer cell panel viability, ATPlite luminescence, 48 h; series mostly up to 57.7 µM
In short: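 Cells (1,000/well) were plated, left 16 h at 37 C/5% CO2, then given compound at 11 concentrations (1:3) from 57.5 uM to 0.977 nM for 48 h. ATPlite luminescence after 15 min at room temperature gave IC50 values.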
Potency is the fitted concentration of half-maximal effect.

SMILES | Potency
O=C(O)Cc1ccccc1 | inactive
CCOc1ccccc1-n1c(C(C)N2CCN(C(=O)COc3ccc(Cl)cc3)CC2)nc2ccccc2c1=O (stereo unspecified) | 1720 nM (active)
C/C=C(/C)C(=O)O[C@H]1C(C)=C2[C@H]([C@@H]1OC(=O)CCCCCCC)[C@@](C)(OC(C)=O)C[C@H](OC(=O)CCC)[C@@]1(O)[C@H]2OC(=O)[C@@]1(C)O | 13700 nM (active)
Cc1sc2c(c1C)C(c1ccc(Cl)cc1)=NC(CC(=O)OC(C)(C)C)c1nnc(C)n1-2 (stereo unspecified) | 1220 nM (active)
CCN1CCN(C(=O)Cc2ccc(Nc3ncc(F)c(Nc4ccc(C(=O)Nc5ccccc5Cl)cc4)n3)cc2)CC1 | inactive
CCNC(=O)C[C@@H]1N=C(c2ccc(Cl)cc2)c2cc(OC)ccc2-n2c(C)nnc21 | 685 nM (active)
